# PubChem BioAssay
# Records with an inconclusive call do not appear. The source made the active and inactive calls.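 Rule for the calls, unless noted: active = GFP signal, as percent of the solvent control, above the screen mean plus 3 SD, about 149; inconclusive = no reading because the compound's own fluorescence upset strain identification; inactive = the rest.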
# What was measured:
# [1] = yeast TOR pathway RPL19A-GFP modulators, primary screen, cell-based, S. cerevisiae, multiplex flow cytometry (AID 1862; in the data active = percent of DMSO control GFP below about 86%;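 note: lower values mimic rapamycin by blocking the RPL19A rise seen in DMSO cells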); conditions: S. cerevisiae RPL19A-GFP strain, flow cytometry fluorescence, 3 h; at 10 µM; stronger effect = lower value
# [2] = modulators of MEP2-GFP levels in yeast, primary screen, S. cerevisiae, multiplex flow cytometry (AID 1867;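 active = GFP response, as percent of the DMSO control, above the screen-wide mean plus 3 SD, about 139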;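 note: median GFP channel fluorescence of barcode-gated MEP2-GFP cells measured by flow cytometry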); conditions: S. cerevisiae MEP2-GFP strain, 3 h, at 10 µM, stronger effect = higher value, 100% means same as DMSO wells
# [3] = modulators of CIT2-GFP expression in yeast, primary screen, S. cerevisiae, GFP fusion, multiplex flow cytometry (AID 1870;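 active = percent response above a set limit, the screen-wide mean plus 3 SD, cut at about 130% in these data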;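 note: barcoded CIT2-GFP strain pooled with four other GFP strains with rapamycin as positive control; median GFP fluorescence per well over plate mean of DMSO wells so 100% = DMSO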); conditions: 3 h, at 10 µM, stronger effect = higher value
# [4] = modulators of LAP4-GFP expression in yeast, primary screen, S. cerevisiae, multiplex flow cytometry (AID 1873); conditions: 3 h, at 10 µM, stronger effect = higher value
# [5] = modulators of AGP1-GFP expression in yeast TOR pathway, primary screen, cell-based, multiplex flow cytometry, S. cerevisiae (AID 1887;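 active = GFP signal above the screen-wide mean plus 3 SD, that is over about 124.5% of the solvent control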;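 note: AGP1-GFP fusion strain of S. cerevisiae within a five-strain barcoded multiplex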); conditions: 3 h, at 10 µM, stronger effect = higher value
# [6] = inhibitors of CD8+ T cell-vesicle binding, pilot screen, LFA-1/ICAM-1 modulator project, MLPCN validation set, flow cytometry (AID 2523;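 active = response below a set limit, under 55% cells CD8-positive and vesicle-bound, and CD8 cells' 90th-percentile brightness under 279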;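 for vesicle binding response: mean PE anti-B7-1 fluorescence of CD8+ cells relative to row control; 100% = QL9-loaded vesicles with DMSO vehicle in the same plate row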); conditions: 2C mouse CD8+ T cells, at 7 µM, stronger effect = lower value; double positive events: measured here: CD8+/vesicle+ event percentage
# [7] = molecular target: Integrin beta-1 (Homo sapiens) + Integrin alpha-4 (Homo sapiens) (UniProt P13612+P05556); test: inhibition of HUTS-21 binding to VLA-4, pilot screen, VLA-4 allosteric modulator project, U937 cells, HUTS-21 mAb, flow cytometry, validation set (AID 2674;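 active = inhibition above 50%, about 3 SD of the validation set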;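 note: antibody binding induced by the VLA-4 ligand LDV present at three times its Kd; 0% = LDV ligand with antibody and no compound and 100% = antibody without LDV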); conditions: HUTS-21 LIBS mAb binding, at 6.7 µM, stronger effect = higher value, binding induced by LDV ligand
# Chain of Integrin beta-1 (Homo sapiens) + Integrin alpha-4 (Homo sapiens) (P05556 whole entry, looked up): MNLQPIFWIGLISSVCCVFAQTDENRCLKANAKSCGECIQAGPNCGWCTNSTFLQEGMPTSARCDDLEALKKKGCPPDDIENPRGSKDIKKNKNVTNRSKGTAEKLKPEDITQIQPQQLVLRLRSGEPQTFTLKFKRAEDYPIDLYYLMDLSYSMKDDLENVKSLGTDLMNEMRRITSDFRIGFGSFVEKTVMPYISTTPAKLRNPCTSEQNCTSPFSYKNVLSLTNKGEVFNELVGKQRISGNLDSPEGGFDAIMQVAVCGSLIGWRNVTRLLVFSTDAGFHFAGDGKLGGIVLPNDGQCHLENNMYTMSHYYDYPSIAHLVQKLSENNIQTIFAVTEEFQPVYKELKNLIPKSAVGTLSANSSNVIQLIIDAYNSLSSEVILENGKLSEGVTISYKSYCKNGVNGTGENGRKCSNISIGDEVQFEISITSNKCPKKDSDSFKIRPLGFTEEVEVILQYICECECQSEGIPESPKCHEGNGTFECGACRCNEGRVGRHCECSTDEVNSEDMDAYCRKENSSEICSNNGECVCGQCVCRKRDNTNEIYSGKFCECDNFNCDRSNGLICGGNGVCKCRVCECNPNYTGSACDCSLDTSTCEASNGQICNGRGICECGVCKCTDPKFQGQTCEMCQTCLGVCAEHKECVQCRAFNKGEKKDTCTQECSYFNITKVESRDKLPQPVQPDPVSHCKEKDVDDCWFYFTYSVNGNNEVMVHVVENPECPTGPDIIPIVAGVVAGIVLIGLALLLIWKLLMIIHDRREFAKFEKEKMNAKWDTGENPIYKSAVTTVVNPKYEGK
# Chain of Integrin beta-1 (Homo sapiens) + Integrin alpha-4 (Homo sapiens) (P13612 whole entry, looked up): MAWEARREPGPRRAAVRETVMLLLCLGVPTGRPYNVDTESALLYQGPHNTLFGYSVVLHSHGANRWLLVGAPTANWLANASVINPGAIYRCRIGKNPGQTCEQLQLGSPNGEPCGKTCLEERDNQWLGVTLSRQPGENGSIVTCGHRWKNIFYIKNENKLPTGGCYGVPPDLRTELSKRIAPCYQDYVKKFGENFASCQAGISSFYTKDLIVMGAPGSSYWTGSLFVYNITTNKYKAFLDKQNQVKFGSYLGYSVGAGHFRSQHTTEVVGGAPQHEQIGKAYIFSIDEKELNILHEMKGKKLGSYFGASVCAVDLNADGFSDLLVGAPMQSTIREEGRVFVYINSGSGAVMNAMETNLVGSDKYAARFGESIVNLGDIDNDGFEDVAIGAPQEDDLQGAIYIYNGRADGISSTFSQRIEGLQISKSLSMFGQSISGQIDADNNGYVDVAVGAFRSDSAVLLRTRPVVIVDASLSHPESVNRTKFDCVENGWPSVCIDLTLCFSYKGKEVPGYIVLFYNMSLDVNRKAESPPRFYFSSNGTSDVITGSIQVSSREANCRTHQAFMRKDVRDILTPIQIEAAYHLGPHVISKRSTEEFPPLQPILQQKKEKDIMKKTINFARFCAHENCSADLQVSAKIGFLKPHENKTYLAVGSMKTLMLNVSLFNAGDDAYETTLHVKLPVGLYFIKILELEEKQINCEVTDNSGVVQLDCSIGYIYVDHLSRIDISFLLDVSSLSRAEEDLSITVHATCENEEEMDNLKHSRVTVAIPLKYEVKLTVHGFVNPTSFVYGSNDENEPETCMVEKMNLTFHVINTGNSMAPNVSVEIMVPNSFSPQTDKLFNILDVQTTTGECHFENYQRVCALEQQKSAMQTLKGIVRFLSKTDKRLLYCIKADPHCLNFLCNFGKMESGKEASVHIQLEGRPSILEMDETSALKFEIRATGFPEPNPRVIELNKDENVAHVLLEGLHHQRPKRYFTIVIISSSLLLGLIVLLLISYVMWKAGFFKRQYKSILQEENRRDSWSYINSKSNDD
# [8] = superoxide lowering in aged yeast cells, pilot screen, validation compound set (AID 2706;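 active = superoxide response below 65% of plate, a cut near 3 SD across the whole screen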;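 note: yeast exposed to compound for one week at 30 degrees C before staining; 100% = mean of all compound wells on the same plate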); conditions: S. cerevisiae aging, superoxide DHE fluorescence; at 10 µM, stronger effect = lower value
# [9] = molecular target: Beta-adrenergic receptor kinase 1 (Homo sapiens) (UniProt P25098); test: GRK2 binders displacing RNA aptamer, biochemical, validation, human GRK2, bead flow cytometry (AID 488806;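 active = aptamer binding inhibition above 30%, about 3 SD of noise from non-fluorescent compounds; inactive = inhibition at or below 30%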); conditions: bead-bound GRK2, FAM-aptamer displacement, at 10 µM, stronger effect = higher value
# Chain of Beta-adrenergic receptor kinase 1 (Homo sapiens) (P25098 whole entry, looked up): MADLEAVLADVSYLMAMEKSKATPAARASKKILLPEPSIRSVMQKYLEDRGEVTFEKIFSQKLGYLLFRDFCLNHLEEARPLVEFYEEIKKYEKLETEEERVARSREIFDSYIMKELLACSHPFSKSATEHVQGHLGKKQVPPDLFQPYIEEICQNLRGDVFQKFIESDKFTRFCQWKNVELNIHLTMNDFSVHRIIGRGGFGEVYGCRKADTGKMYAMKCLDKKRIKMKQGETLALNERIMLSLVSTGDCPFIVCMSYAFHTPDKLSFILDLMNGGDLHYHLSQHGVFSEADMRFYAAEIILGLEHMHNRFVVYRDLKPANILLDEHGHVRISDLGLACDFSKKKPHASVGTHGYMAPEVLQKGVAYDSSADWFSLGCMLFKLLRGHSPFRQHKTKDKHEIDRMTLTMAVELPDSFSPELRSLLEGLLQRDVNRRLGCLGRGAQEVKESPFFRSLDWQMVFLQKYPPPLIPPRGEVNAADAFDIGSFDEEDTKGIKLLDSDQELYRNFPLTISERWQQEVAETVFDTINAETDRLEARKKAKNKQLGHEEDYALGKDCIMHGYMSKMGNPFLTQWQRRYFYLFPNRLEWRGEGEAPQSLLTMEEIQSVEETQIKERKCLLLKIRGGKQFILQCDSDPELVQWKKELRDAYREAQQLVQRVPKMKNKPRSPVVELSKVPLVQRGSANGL
# [10] = molecular target: Beta-2 adrenergic receptor (Homo sapiens) (UniProt P07550); test: beta2AR agonists driving receptor internalization, pilot screen, cell-based, FAP fluorogen, flow cytometry, validation set (AID 504459;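 active = percent response above 42, roughly 3 SD of non-fluorescent test compounds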;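 note: agonist-driven loss of surface beta2AR via internalization measured by FAP dye flow cytometry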); conditions: Am2.2-beta2AR cells, FAP surface receptor flow cytometry; at 10 µM; stronger effect = higher value
# Chain of Beta-2 adrenergic receptor (Homo sapiens) (P07550 whole entry, looked up): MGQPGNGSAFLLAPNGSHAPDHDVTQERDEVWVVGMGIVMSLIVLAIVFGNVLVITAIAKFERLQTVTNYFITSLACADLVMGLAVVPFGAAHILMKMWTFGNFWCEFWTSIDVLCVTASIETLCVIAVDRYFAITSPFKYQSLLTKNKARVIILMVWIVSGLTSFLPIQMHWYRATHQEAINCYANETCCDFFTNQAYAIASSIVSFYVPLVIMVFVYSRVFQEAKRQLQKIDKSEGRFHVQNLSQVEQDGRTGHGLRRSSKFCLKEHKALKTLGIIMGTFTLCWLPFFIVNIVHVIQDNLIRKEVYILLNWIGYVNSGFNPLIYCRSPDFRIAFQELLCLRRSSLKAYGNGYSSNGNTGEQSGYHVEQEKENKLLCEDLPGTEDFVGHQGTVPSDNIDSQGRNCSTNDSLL
# [11] = yeast V-ATPase proton transport modulators, S. cerevisiae, pHLuorin, HTS validation (AID 504600; in the data active = response above about 15%;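 note: plate controls were DMSO for no effect and reference compound for full effect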); conditions: S. cerevisiae pHLuorin cytosolic pH, at 10 µM, stronger effect = higher value
# [12] = system: anti-desmoglein-3 scFv antibody binding to human DSG3; test: inhibitors of anti-DSG3 scFv binding to DSG3, pilot screen, biochemical, validation compound set, bead-based, flow cytometry (AID 588368;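 active = binding below the plate cutoff, the plate median minus 3 SD, with a reading above zero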;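 note: signal is the median channel fluorescence of bead-bound GFP antibody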); conditions: Protein G beads, DSG3-Fc, scFv-GFP binding, at 10 µM, stronger effect = lower value
# [13] = inhibitors of fungal efflux pumps CDR1, CDR2, MDR1, pilot screen, validation compound set, multiplex, phenotypic (AID 588506;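 active = efflux inhibition above 0.42, the validation set average plus 4 SD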;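 note: Nile Red retained in cells so higher fluorescence means more efflux inhibition; 0 = negative control wells and 1 = enniatin B 25 µM full block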); conditions: S. cerevisiae pump-expressing triplex, Nile Red efflux flow cytometry; at 10 µM; stronger effect = higher value; the pumps come from Candida albicans
# [14] = molecular target: ATP-binding cassette sub-family B member 6 (Homo sapiens) (UniProt Q9NP58); test: ABCB6 transporter inhibitors, pilot screen, K562-ABCB6 cells, flow cytometry, validation set (AID 588550;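 active = inhibition above the screen-wide mean plus 3 SD, about 51%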;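 note: 0% = DMSO wells and 100% = benzethonium chloride 70 µM positive control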); conditions: K562-ABCB6 porphyrin accumulation, 1 h, at 10 µM, stronger effect = higher value
# Chain of ATP-binding cassette sub-family B member 6 (Homo sapiens) (Q9NP58 whole entry, looked up): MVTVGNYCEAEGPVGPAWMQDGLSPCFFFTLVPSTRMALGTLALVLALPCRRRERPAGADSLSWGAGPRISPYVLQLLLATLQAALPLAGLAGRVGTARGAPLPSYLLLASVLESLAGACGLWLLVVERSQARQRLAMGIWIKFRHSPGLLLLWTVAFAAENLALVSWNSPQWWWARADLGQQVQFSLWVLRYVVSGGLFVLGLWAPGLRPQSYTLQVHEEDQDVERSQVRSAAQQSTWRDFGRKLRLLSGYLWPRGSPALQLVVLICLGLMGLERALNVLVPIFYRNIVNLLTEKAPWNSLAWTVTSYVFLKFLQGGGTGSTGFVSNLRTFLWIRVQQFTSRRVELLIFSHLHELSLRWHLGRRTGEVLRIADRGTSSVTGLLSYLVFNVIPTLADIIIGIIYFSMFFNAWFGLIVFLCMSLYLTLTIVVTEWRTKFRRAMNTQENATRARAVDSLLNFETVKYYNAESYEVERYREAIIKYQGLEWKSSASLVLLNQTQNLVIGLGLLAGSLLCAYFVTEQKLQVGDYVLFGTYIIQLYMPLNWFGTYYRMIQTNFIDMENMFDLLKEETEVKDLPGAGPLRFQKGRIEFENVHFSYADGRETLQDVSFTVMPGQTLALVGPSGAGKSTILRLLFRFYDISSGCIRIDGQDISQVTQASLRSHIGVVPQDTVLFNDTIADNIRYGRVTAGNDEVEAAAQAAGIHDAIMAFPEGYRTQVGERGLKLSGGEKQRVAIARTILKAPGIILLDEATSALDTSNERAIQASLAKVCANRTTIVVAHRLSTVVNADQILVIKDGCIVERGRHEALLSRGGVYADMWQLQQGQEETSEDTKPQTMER
# [15] = promoters of myeloid differentiation in arrested cells, primary screen, cell-based, GFP/MAC1 double positive, flow cytometry, validation set (AID 588685;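 active = differentiation response of at least 50%, scaled between solvent and reference control, from cells with both markers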;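 note: compound exposure lasts four days before antibody staining and flow analysis; 0% = DMSO wells and 100% = 5 µM fulvestrant positive control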); conditions: ER-HoxA9 marrow cells, stronger effect = higher value, normalized: vehicle 0, fulvestrant 100
# [16] = molecular target: AP-2 complex subunit beta (Homo sapiens) (UniProt P63010); test: inhibitors of arrestin peptide binding to AP2, pilot screen, biochemical, validation set, GST-AP2 beads, flow cytometry (AID 504541;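 active = inhibition above 54%, about 3 SD of non-fluorescent compounds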;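 note: AP2 carries R879A mutation and is captured from E. coli lysate; bead-bound FITC arrestin peptide fluorescence measuring arrestin peptide binding to AP2; 0% = DMSO wells and 100% = excess unlabeled arrestin peptide control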); conditions: FITC arrestin peptide, at 10 µM, stronger effect = higher value, AP2 beta2 appendage fragment, R879A mutant
# Chain of AP-2 complex subunit beta (Homo sapiens) (P63010 whole entry, looked up, the tested form may be a part, one chain of several): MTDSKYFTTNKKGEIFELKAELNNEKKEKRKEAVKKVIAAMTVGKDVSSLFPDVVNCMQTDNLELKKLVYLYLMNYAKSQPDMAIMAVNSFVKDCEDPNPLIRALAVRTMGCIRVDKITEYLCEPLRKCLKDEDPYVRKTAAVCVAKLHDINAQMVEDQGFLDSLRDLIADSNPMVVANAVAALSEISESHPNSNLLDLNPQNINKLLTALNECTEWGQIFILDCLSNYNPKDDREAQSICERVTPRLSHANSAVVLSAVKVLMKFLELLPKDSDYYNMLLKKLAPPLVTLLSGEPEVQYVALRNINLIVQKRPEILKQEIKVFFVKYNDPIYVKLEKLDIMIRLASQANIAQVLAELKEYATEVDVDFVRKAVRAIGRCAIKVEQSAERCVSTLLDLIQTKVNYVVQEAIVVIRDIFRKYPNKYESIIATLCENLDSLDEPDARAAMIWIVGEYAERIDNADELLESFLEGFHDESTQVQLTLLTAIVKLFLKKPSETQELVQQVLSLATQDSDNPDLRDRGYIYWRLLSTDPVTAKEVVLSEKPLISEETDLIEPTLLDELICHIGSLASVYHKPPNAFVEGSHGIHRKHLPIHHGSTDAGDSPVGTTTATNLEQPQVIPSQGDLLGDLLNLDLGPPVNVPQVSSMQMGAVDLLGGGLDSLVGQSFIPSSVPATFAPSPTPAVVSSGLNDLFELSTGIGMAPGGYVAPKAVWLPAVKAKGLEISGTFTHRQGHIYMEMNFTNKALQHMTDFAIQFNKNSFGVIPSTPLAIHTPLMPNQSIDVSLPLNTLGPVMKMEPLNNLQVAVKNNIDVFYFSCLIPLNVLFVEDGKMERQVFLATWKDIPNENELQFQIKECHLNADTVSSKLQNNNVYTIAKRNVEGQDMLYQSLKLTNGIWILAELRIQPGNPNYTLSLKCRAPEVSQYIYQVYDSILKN
Structure (SMILES),percent of DMSO control GFP [1],GFP response vs DMSO [2],percent response of DMSO control [3],GFP response vs DMSO [4],"GFP response, % of DMSO [5]",double positive events [6],vesicle binding response [6],inhibition [7],superoxide response (% of plate) [8],aptamer binding inhibition [9],response [10],response [11],binding (% of control) [12],efflux inhibition (fraction of control) [13],inhibition [14],differentiation response [15],inhibition [16]
Nc1nc2ccc(OC(F)(F)F)cc2s1,100% (inactive),99.9% (inactive),99.3% (inactive),102% (inactive),95.1% (inactive),57.4%,21.6% (inactive),-0.31% (inactive),94.9% (inactive),4% (inactive),9.24% (inactive),1.08% (inactive),97.2% (inactive),-0.41 (inactive),3% (inactive),2.69% (inactive),
CC1(C(=O)O)CCC(C(=O)NC2CCCCCC2)C1(C)C (stereo not given),103% (inactive),106% (inactive),93.9% (inactive),110% (inactive),100% (inactive),67.7%,157% (inactive),28.3% (inactive),99.3% (inactive),3% (inactive),10.4% (inactive),-1.45% (inactive),102% (inactive),-0.54 (inactive),7% (inactive),-5.68% (inactive),-8.9% (inactive)
Nc1nc2c(ncn2COC(CO)CO)c(=O)[nH]1,97.3% (inactive),106% (inactive),96.4% (inactive),125% (inactive),119% (inactive),60.3%,212% (inactive),-11.3% (inactive),106% (inactive),-6% (inactive),-20.9% (inactive),-2.35% (inactive),98% (inactive),,5% (inactive),-10.9% (inactive),-16.5% (inactive)
Nc1cccc2c1nnn2C1OC(CO)C(O)C(O)C1O (stereo not given),104% (inactive),94.8% (inactive),102% (inactive),85.3% (inactive),102% (inactive),58%,192% (inactive),-3.97% (inactive),82.8% (inactive),0% (inactive),,4.02% (inactive),105% (inactive),-0.05 (inactive),4% (inactive),-18% (inactive),-6.04% (inactive)
CC(C)NCC(O)COc1ccc(CC(N)=O)cc1 (stereo not given),99.2% (inactive),100% (inactive),105% (inactive),97.3% (inactive),99.1% (inactive),61.8%,127% (inactive),-2.53% (inactive),82.7% (inactive),2% (inactive),,0.46% (inactive),101% (inactive),-0.39 (inactive),6% (inactive),-2.69% (inactive),-8.74% (inactive)
CCCCC1C(=O)N(c2ccccc2)N(c2ccccc2)C1=O,98.1% (inactive),117% (inactive),101% (inactive),89.7% (inactive),97.5% (inactive),66%,258% (inactive),3.55% (inactive),94.9% (inactive),0% (inactive),,-1.74% (inactive),111% (inactive),-0.06 (inactive),8% (inactive),17.2% (inactive),33.1% (inactive)
CC1(C)Cc2ccccc2C(C(Cc2ccccc2)C(N)=O)=N1 (stereo not given),100% (inactive),99.9% (inactive),106% (inactive),89.3% (inactive),92.7% (inactive),51%,132% (inactive),24% (inactive),116% (inactive),3% (inactive),,6.35% (inactive),101% (inactive),0.44 (active),9% (inactive),-5.05% (inactive),-4.92% (inactive)
COc1ccc(OC)c(-c2oc3ccccc3c(=O)c2O)c1,102% (inactive),96.9% (inactive),96.9% (inactive),110% (inactive),101% (inactive),57%,182% (inactive),-8.64% (inactive),102% (inactive),2% (inactive),,5.05% (inactive),97.5% (inactive),-0.01 (inactive),-4% (inactive),-26% (inactive),-1.44% (inactive)
CCc1c(C)c2ccc(OCC(=O)OC(C)C)c(C)c2oc1=O,98.1% (inactive),96.9% (inactive),93% (inactive),89.3% (inactive),88.5% (inactive),57.1%,142% (inactive),7.22% (inactive),101% (inactive),-3% (inactive),,3.44% (inactive),101% (inactive),0.29 (inactive),8% (inactive),-18% (inactive),19.5% (inactive)
